From PubChem BioAssay
SW480 rereplic = A quantitative high throughput screen for small molecules that induce DNA re-replication in SW480 colon adenocarcinoma cells; SW480 DNA re-replication, Hoechst DNA content imaging, 48 h; Potency, µM (top dose mostly 46.1 µM), usual class: activators; 340,000 compounds, 1.8% hits; note: nearly all actives have a fitted effect of over 55% in size
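Readout is total intensity of Hoechst-stained nuclei, excited at 405 nm and collected at 500-530 nm. Compound treatment lasted 48 hr at 37 C in 5% CO2 before staining.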
DT40 TDP1 no CPT = qHTS for Inhibitors of human tyrosyl-DNA phosphodiesterase 1 (TDP1): qHTS in cells in absence of CPT; DT40 Tdp1-/- hTDP1 cells, no CPT, ATP luminescence, 48 h; Potency, µM (series often up to 46.2 µM), most hits filed as inhibitors; 420,000 compounds, 15% hits; note: nearly all actives have a fitted effect of over 55% in size
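Luminescent ATP content (CellTiter-Glo) served as the growth readout. Knockout chicken DT40 cells expressing human TDP1 were exposed to compounds without camptothecin for a minimum 48 hr at 37 °C.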
Chronic BCR inh = qHTS Assay to Find Inhibitors of Chronic Active B-Cell Receptor Signaling. 340,000 compounds, 0.05% hits. Potency, µM (titrated, usually from 46.1 µM), most hits filed as inhibitors. ABC-DLBCL IkBa-CBG/CBR reporter, luminescence ratio, 4 h; active = well fitted inhibition curve with a large enough effect in the signal ratio, with a control signal flat, not every such curve was filed as active; inconclusive = small, poorly fitted or top-dose-only effect, or effect the other way, or a change in a side signal; the % refers to the signal ratio
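Cell line TMD8 (human ABC DLBCL), stably expressing tet-inducible CBG68-IkBa fusion and CBR; IMDM/0.5% FBS; cpd up to 46 uM; dox induction, 4 h, 37C/5% CO2; dual luminescence; green/red ratio; MG132 control.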
MCF10A rerep = A quantitative high throughput screen for small molecules that induce DNA re-replication in MCF 10a normal breast cells; Potency, µM (highest dose often 46.1 µM), hits mostly activators; 350,000 compounds, 2.9% hits; AID 624296, 2012; MCF 10A DNA re-replication, Hoechst nuclear intensity, 48 h; note: nearly all actives have a fitted effect of over 50% in size
IL1B secr inh = qHTS for Inhibitors of Inflammasome Signaling: IL-1-beta AlphaLISA Primary Screen; THP-1 LPS/ATP IL-1B secretion, AlphaLISA, 16 h; hits give low values; activity change, % at 57.5 µM; 360,000 compounds, 4.7% hits; AID 743279, 2014; in the data active = activity change below about -50%; inconclusive = mostly about -30% to -49%
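Secreted IL-1B measured by AlphaLISA bead assay after 16 h compound exposure of THP-1 cells; compounds (final up to 57.5 uM) added 1 h before LPS (250 ng/mL) and ATP (1.25 mM) stimulation; lower signal means less secretion.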
DT40 TDP1 CPT = qHTS for Inhibitors of human tyrosyl-DNA phosphodiesterase 1 (TDP1): qHTS in cells in presence of CPT; chicken DT40 Tdp1-/-;hTDP1 cells + 20 nM CPT, ATP luminescence, 48 h; Potency, µM (series often up to 46.2 µM), actives largely listed as inhibitors; 420,000 compounds, 12% hits; AID 686979, 2013; note: nearly all actives have a fitted effect of over 55% in size
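Chicken DT40 Tdp1-/- cells stably complemented with human TDP1 were seeded at 400 cells/well in medium containing 20 nM camptothecin, exposed to pin-transferred compounds, and grown at 37 °C for at least 48 hr. Viability was read as ATP luminescence.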
Numbers stand for hits; i = inactive; ? = inconclusive; nt = no result shown; [ ] = another dose, or the depositor's remark. Only some compounds are listed: those with a hit (about 19% of all), similar ones and a draw of the others. Unless noted, calls come from the whole dose curve; as a rule, active = well fitted curve in the direction sought with a large enough effect; inconclusive = small, poorly fitted or top-dose-only effect, or another doubt; inactive = no such curve, though single readings can be large; an effect the other way counts as inactive or inconclusive.

SMILES	SW480 rereplic	DT40 TDP1 no CPT	Chronic BCR inh	MCF10A rerep	IL1B secr inh	DT40 TDP1 CPT
CCOc1cc(N2CCOCC2)c(OCC)cc1NC(=O)c1ccc(OCc2c(C)noc2C)c(OC)c1	i	10µM	i	i	i	15µM
COc1ccc(OC)c(NC(=O)CSc2ncnc3c2cnn3-c2ccccc2Cl)c1	i	1.3µM	?	?	-79.4	2.06µM
Fc1ccc(C(CCNCc2ccccn2)c2ccc(Cl)cc2)cc1 (stereo not given)	i	18µM	?	?	-90	?
Cc1ccccc1NC(=O)/C(C#N)=C\c1cn(CC(=O)O)c2ccccc12	?	i	i	i	i	i
COc1ccc(CCNC(=O)CCn2c(=O)c3cccn3c3ccc(F)cc32)cc1OC	nt	16µM	nt	nt	nt	?
CCSC1=NC(C)(C)C=C(/C=C/c2ccc(Cl)cc2Cl)N1	?	16µM	?	?	-93	?
CC12CCC(C(=O)Nc3cccc(Cl)c3)(C(Br)C1=O)C2(C)C (stereo not given)	?	18.4µM	i	?	i	?
CCc1ccc(NC(=O)C(=O)NCC(c2ccc3c(c2)OCO3)N2CCOCC2)cc1 (stereo not given)	nt	i	nt	nt	nt	i
O=C(COC(=O)c1cccc(Br)c1)NCC1CCCO1 (stereo not given)	i	i	i	i	i	i
COc1ccc(NC(=O)c2sc3ncnc(N4CCN(c5ccccn5)CC4)c3c2C)cc1Cl	?	5.8µM	i	?	?	21µM
N#Cc1c(N)sc2c1CCN(CCc1ccccc1)C2	i	?	i	i	i	18µM
Cn1c(SCC(=O)Nc2nccs2)nnc1-c1ccc(S(=O)(=O)N2CCCC2)cc1	i	i	i	i	i	i
CC(C)c1ccc(/C=N/NC(=O)C2CCCC2)cc1	i	?	?	i	i	?
Cc1cc(C)c(NC(=O)CCn2c(=O)c3cccn3c3ccccc32)c(C)c1	nt	16.4µM	nt	nt	nt	?
CN(Cc1ccccc1)C(=O)CN1CCN(S(=O)(=O)c2ccc(Cl)c(Cl)c2)CC1	i	18µM	i	i	-54	?
CCOc1cccc(C2C=C(c3ccc4c(c3)OCO4)NC(c3cccc(Br)c3)N2)c1O (stereo not given)	nt	10µM	nt	nt	nt	10µM
Cc1ccc(NS(=O)(=O)c2ccc(C(=O)NNC(=O)c3ccccc3O)cc2)cc1	?	23µM	?	?	i	?
COc1ccc(Nc2nc3c(S(=O)(=O)c4ccccc4)nnn3c3ccc(Cl)cc23)cc1	nt	9.2µM	nt	nt	nt	6.5µM
Cc1nnc(SCC(=O)Nc2ccc([N+](=O)[O-])cc2)n1CC1CCCO1 (stereo not given)	23µM	i	i	i	i	i
CC1CCN(S(=O)(=O)c2ccc3c(c2)C(=NO)c2cc(S(=O)(=O)N4CCC(C)CC4)ccc2-3)CC1	?	0.73µM	i	0.52µM	-89	0.65µM
O=C(CCOc1ccccc1)N(Cc1cccnc1)c1nc2c(F)cc(F)cc2s1	nt	25.9µM	i	nt	nt	18.4µM
Cc1cc(C(=O)COC(=O)CCc2nc3ccccc3c(=O)[nH]2)c(C)n1CC1CCCO1 (stereo not given)	i	i	i	i	i	i
CCOC(=O)O[C@@H](C)OC(=O)[C@@H]1N2C(=O)[C@@H](NC(=O)[C@@H](N)c3ccccc3)[C@H]2SC1(C)C	i	nt	nt	i	nt	nt
Cc1cccc2cc(CN(C(=S)NCC(C)C)C3CCCC3)c(=O)[nH]c12	i	?	i	i	?	?
Cc1ccc(NC(=O)C(=O)NCCN2CCN(S(C)(=O)=O)CC2)cc1C	i	i	i	i	i	i
SMILES	SW480 rereplic	DT40 TDP1 no CPT	Chronic BCR inh	MCF10A rerep	IL1B secr inh	DT40 TDP1 CPT
CC1(C(=O)NS(=O)(=O)c2ccccc2Cl)CCN1C(=O)c1ccccc1CCc1ccccc1 (stereo not given)	nt	?	nt	nt	i	i
CC(=O)N1CCC(=NNC(=O)CSc2cc(C)c(Br)cc2C)CC1	i	i	i	i	i	i
CCN1CC=C2C(C1)C(c1ccc(Cl)s1)C(C#N)=C(N)C2(C#N)C#N (stereo not given)	i	?	i	i	i	16.4µM
O=S(=O)(c1cccc(C(F)(F)F)c1)N1CCC(c2cc(-c3cccc4ccccc34)n[nH]2)CC1	?	?	?	i	i	21µM
Clc1ccc(-c2cn(-c3nc4ccccc4s3)nn2)cc1	nt	i	nt	nt	i	i
Cc1cc(-c2cc(C)c(N)cc2C)c(C)cc1N	18µM	?	nt	i	i	?
Cc1ccc(CNC(=O)CN(c2cccc(C)c2C)S(=O)(=O)c2ccccc2)cc1	nt	16.4µM	nt	nt	nt	16.4µM
Cc1csc(NC(=O)CSc2nc(=O)[nH]c3c2CCCC3)n1	i	i	?	i	i	i
COc1ccc(-c2cccc(NS(=O)(=O)c3cc([N+](=O)[O-])c(C)c([N+](=O)[O-])c3)c2)nn1	i	i	i	i	i	?
CCN(CC)CCCN(C(=O)c1cccs1)c1nc(-c2ccc(OC)cc2)cs1	18.4µM	20.6µM	?	?	?	18.4µM
O=C(Nc1ccc(Cl)cc1C(F)(F)F)c1cc(S(=O)(=O)N2CCOCC2)ccc1F	nt	?	i	nt	nt	?
Cc1ccc(Sc2nc3ccc(C)cn3c(=O)c2/C=N/O)cc1	?	?	?	16.4µM	i	i
CCOC(=O)C1CCCN(C(=O)c2cc(Nc3ccc(OC)c(OC)c3)nc3ccccc23)C1 (stereo not given)	i	16µM	?	i	-93	?
Cc1cc(C)c(CN2CCN(C(=O)Cn3cnc4c(OCc5ccccc5)ncnc43)CC2)c(C)c1	i	2.59µM	i	i	i	8.2µM
COCCCNC(=O)CSc1nc2c(sc3ccccc32)c(=O)n1CCc1ccccc1	nt	i	i	nt	nt	i
COc1ccc(NC(=O)Cn2c(=O)n(CC3CCCO3)c(=O)c3ccccc32)cc1 (stereo not given)	nt	i	nt	nt	nt	i
Cn1c(=O)c2c(SCC(=O)N3CCOCC3)nc(C3CCCCC3)nc2n(C)c1=O	nt	nt	i	nt	nt	nt
CCC(C(=O)NCCCN1CCN(C)CC1)n1nc(C)c2sc3ccccc3c2c1=O (stereo not given)	i	i	i	i	i	i
CCCCOc1cccc2c(=O)n(CC(=O)Nc3ccc4c(c3)OCCO4)ccc12	nt	i	nt	nt	i	i
O=C(c1cnn2c(-c3ccccc3)cc(-c3ccccc3)nc12)N1CCN(Cc2ccccc2)CC1	18µM	i	nt	?	i	?
CSc1nnc2n(-c3ccccc3)c(=O)c3c4c(sc3n12)CCC4	?	i	i	i	i	i
CC(=O)Nc1ccc(NC(=O)C2CCN(S(C)(=O)=O)CC2)cc1	nt	i	nt	nt	i	i
COc1ccc2nc(SCCC(=O)O)cc(C)c2c1	i	i	?	i	i	i
O=[N+]([O-])c1ccc(S(=O)(=O)Nc2ccccn2)cc1	i	i	i	i	i	i
